Measurements as given in the supplement of paper PMC5662767.
Counter-ions that a name gives are not always drawn.

Tested on: Drosophila S2 cl14 SmoIP sensor cells
Experiment: normalized SmoIP GFP fluorescence (untreated unstimulated = 0%, untreated Hh-stimulated = 100%); higher = more Smo activation sensor fluorescence
Conditions: compound concentration: 2 uM, 24 h
[1] = stimulation: Hh conditioned medium (+Hh)
[2] = stimulation: mock conditioned medium (-Hh)
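Note: flow cytometry read-out as median GFP intensity of gated cells, compounds added 30 min before Hh-conditioned or mock medium, mock-treated cells serving as unstimulated baseline.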

| SMILES | normalized SmoIP GFP fluorescence [1] | normalized SmoIP GFP fluorescence [2] |
| --- | --- | --- |
| O=S(=O)(NCCNC/C=C/c1ccc(Br)cc1)c1cccc2cnccc12 [H-89-dihydrochloride] | 105% | 5.45% |
| FC(F)c1nc2ccccc2n1-c1nc(N2CCOCC2)nc(N2CCOCC2)n1 | 90.8% | -6.73% |
| Cc1ccc(C(=O)N(CCCN)[C@@H](c2oc3cc(Cl)ccc3c(=O)c2Cc2ccccc2)C(C)C)cc1 | 141% | 2.05% |
| C=CC(=O)Nc1cccc(Nc2nc(Nc3ccc(OCCOC)cc3)ncc2F)c1 | 116% | -2.31% |
| CCC1=C(C)CN(C(=O)NCCc2ccc(S(=O)(=O)NC(=O)N[C@H]3CC[C@H](C)CC3)cc2)C1=O [Glimepiride] | 94.8% | 3.18% |
| CC(C)(O)[C@H]1CC[C@@](C)([C@H]2[C@@H](O)C[C@@]3(C)[C@@H]4C[C@H](O[C@@H]5O[C@H](CO)[C@@H](O)[C@H](O)[C@H]5O)[C@H]5C(C)(C)[C@@H](O[C@@H]6OC[C@@H](O)[C@H](O)[C@H]6O)CC[C@@]56C[C@@]46CC[C@]23C)O1 [astragaloside-a] | 120% | -16.8% |
| CC1(C)Cc2c(-c3ccccc3)c(-c3ccc(Cl)cc3)c(CC(=O)O)n2C1 [licofelone] | 121% | -11.2% |
| O=C(/C=C\n1cnc(-c2cc(C(F)(F)F)cc(C(F)(F)F)c2)n1)NNc1cnccn1 | 109% | 1.33% |
| N#Cc1ccc2[nH]c(O)c(-c3ccc(CN4CCOCC4)cn3)c2c1 | 108% | -4.35% |
| O=C1CCC(N2C(=O)c3ccccc3C2=O)C(=O)N1 (stereo not drawn) [Thalidomide] | 101% | 4.26% |
| COCCCOc1cc(C[C@@H](C[C@H](N)[C@@H](O)C[C@H](C(=O)NCC(C)(C)C(N)=O)C(C)C)C(C)C)ccc1OC [Aliskiren-hemifumarate] | 126% | -8.59% |
| CC(C)C[C@@H](C=O)NC(=O)[C@H](CC(C)C)NC(=O)[C@H](CC(C)C)NC(=O)OCc1ccccc1 | 112% | 11.3% |
| CC(C)[C@H](C(=O)Nc1ccc(C(=O)NO)cc1)c1ccccc1 | 299% | 60.6% |
| COc1ccccc1N1CCN(CCN2C(=O)CC3(CCCC3)CC2=O)CC1 | 102% | -17.9% |
| CC1=C(/C=C/C(C)=C/C=C/C(C)=C\C(=O)O)C(C)(C)CCC1 [Isotretinoin] | 106% | -7.27% |
| Fc1cc(-c2cccc3ncc(-c4cnn(C5CCNCC5)c4)nc23)cc(F)c1CN1CCOCC1 | 145% | -4.08% |
| CCO[C@@H]1OC(=O)C[C@@H]1NC(=O)[C@@H]1CCCN1C(=O)[C@@H](NC(=O)c1ccc(N)c(Cl)c1)C(C)(C)C | 135% | -7.78% |
| Cc1cc(C)c(Nc2ccnc(Nc3ccc(C#N)cc3)n2)c(C)c1 [dapivirine] | 111% | -4.13% |
| N#Cc1c(Oc2ccc(F)c(NC(=O)Cc3cccc(C(F)(F)F)c3)c2)ccc2nc(NC(=O)C3CC3)sc12 | 126% | -0.889% |
